KCNH2 WT inh = inhibitors of human wildtype KCNH2 potassium channel; actives 0.37% (n = 340,000); Q12809; AID 720551; U2OS, BacMam KCNH2, thallium flux FluxOr; hits give low values; activity change, % at 1.84 µM;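 active = maximum activity change below -70%; inconclusive = maximum activity change between -70% and -50%; inactive = maximum activity change above -50%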; note: % is set by controls: 0 for no effect and ±100 for the full control effect
Target sequence (Q12809 whole entry, looked up): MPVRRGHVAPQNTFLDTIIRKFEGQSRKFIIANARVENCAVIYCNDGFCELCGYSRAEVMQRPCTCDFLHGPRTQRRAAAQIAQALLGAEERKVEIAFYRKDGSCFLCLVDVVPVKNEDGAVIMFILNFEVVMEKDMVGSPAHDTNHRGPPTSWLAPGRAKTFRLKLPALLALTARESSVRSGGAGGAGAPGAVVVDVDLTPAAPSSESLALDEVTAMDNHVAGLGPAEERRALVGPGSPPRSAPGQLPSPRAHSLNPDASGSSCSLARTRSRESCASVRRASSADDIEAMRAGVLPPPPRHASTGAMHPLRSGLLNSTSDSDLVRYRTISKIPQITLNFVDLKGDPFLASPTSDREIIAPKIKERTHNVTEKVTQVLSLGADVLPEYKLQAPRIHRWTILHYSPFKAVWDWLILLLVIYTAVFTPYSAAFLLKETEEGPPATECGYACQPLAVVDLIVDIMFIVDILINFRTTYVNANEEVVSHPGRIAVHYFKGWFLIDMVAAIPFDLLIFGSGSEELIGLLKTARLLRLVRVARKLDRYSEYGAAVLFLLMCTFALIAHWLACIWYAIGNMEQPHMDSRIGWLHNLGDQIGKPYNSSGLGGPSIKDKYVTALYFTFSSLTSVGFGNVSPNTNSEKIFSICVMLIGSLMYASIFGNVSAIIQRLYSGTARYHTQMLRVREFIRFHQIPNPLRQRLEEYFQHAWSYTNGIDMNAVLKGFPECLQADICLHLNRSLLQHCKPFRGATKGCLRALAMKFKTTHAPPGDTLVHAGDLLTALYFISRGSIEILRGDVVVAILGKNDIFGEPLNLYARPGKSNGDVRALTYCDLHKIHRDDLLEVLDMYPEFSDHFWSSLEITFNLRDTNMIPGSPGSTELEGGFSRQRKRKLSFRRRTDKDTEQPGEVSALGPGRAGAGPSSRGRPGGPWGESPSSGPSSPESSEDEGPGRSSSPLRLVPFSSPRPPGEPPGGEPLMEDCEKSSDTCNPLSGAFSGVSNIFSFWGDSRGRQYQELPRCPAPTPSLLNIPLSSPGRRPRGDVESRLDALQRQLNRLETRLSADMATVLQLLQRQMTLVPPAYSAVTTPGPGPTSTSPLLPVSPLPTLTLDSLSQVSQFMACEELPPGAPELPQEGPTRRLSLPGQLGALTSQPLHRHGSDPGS
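U2OS cells were transduced with wild-type KCNH2 virus (2.03 x 10^8 / mL) for 4 h at room temperature, then cultured overnight at 37 C. Thallium flux was read with FluxOr dye. Rate constants were normalized to DMSO controls.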
KCNH2 3.1 inh = KCNH2 3.1 (human) potassium channel inhibition; U2OS KCNH2 3.1, thallium flux FluxOr; hits give low values; activity change, % (tested at about 1.8 µM); actives 0.95% (n = 340,000);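 active = maximum activity change below -70%; inconclusive = maximum activity change from -70% to -50%; inactive = maximum activity change above -50%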;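 note: thallium influx rate constant from kinetic fluorescence after stimulation buffer; % is set by controls: 0 for no effect and ±100 for the full control effect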
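Thallium flux read-out: FluxOr dye with Red40 quencher in HBSS/HEPES, 45 min at RT. Rate constants from kinetic reads were normalized to positive and negative DMSO controls. Cells: U2OS virally expressing the 3.1 isoform.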
SW480 rerep = inducers of DNA re-replication in SW480 colon cancer cells | SW480 DNA re-replication, Hoechst DNA content imaging, 48 h | Potency, µM (titrated, usually from 46.1 µM), for the others: at the highest dose re-replication activation, hits mostly activators | actives 1.8% (n = 340,000); note: potency is the fitted concentration of half-maximal effect; % of control where 0% means no effect; nearly all actives have a fitted effect of over 55% in size
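Readout is total intensity of Hoechst-stained nuclei, excited at 405 nm and collected at 500-530 nm. Compound treatment lasted 48 hr at 37 C in 5% CO2 before staining.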
KB-V1 MDR tox = KB-V1 MDR subline cytotoxicity. actives 3.4% (n = 400,000). AID 1347076. Potency, µM (highest dose often 46.1 µM), usual class: cytotoxic. KB-V1 MDR cells viability, CellTiter-Glo, 72 h; note: potency is the fitted concentration of half-maximal effect; % is set by controls: 0 for no effect and ±100 for the full control effect; nearly all actives have a fitted effect of over 60% in size
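KB-V1, DMEM (no phenol red) + 10% FBS; cpd pin-transferred, titration series; 72 h, 37 degrees C; CellTiter-Glo, luminescence. Data normalized, curve-fit.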
MCF10A rerep = induces DNA re-replication in MCF 10a normal breast cells; MCF 10A DNA re-replication, Hoechst nuclear intensity, 48 h; Potency, µM (series often up to 46.1 µM), for inactives: at the highest dose activity, positive = re-replication, hits mostly activators; actives 2.9% (n = 350,000); AID 624296; note: potency is the fitted concentration of half-maximal effect; % of control where 0% means no effect; nearly all actives have a fitted effect of over 50% in size
KB-3-1 tox = kills parental KB-3-1 adenocarcinoma cells; actives 1.4% (n = 400,000); Potency, µM (titrated, usually from 46.1 µM), usual class: cytotoxic; KB-3-1 viability, CellTiter-Glo ATP luminescence, 72 h; note: potency is the fitted concentration of half-maximal effect; % is set by controls: 0 for no effect and ±100 for the full control effect; nearly all actives have a fitted effect of over 60% in size
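Parental KB-3-1 viability, qHTS format: 72 h compound exposure, 37 °C; CellTiter-Glo; media-only wells and DMSO plates as controls; concentration-effect fits on corrected data.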
Numbers without * were called inactive; i = inactive; u = inconclusive; x = no result given; [ ] = remark or other dose. Hits are enriched below; roughly 7.6% of the tested compounds scored in any of these assays. Unless noted, calls come from the whole dose curve; as a rule, active = well fitted curve in the direction sought with a large enough effect; inconclusive = small, poorly fitted or top-dose-only effect, or another doubt; inactive = no such curve, though single readings can be large; an effect the other way counts as inactive or inconclusive.

SMILES	KCNH2 WT inh	KCNH2 3.1 inh	SW480 rerep	KB-V1 MDR tox	MCF10A rerep	KB-3-1 tox
CCOC(=O)c1[nH]c2ccc(F)cc2c1NC(=O)CN1CCN(C/C=C/c2ccccc2)CC1	-90*	u	u	u	15µM*	i
Cc1ccc(OCCCCN2CCCCC2)cc1	7	7	-7%	i	1%	i
Nc1ncn([C@H]2C[C@H](O)[C@@H](CO)O2)c(=O)n1	13	4	0.23µM*	i	-2%	i
CCCCN1C[C@H](CO)Oc2cccc(F)c2S1(=O)=O	-21	1	-2%	i	6%	i
CCOc1ccccc1NC(=O)C1CCCN1S(=O)(=O)c1ccccc1C(F)(F)F (stereo not drawn)	-5	2	-37%	i	15%	i
CC(C)(C)CC(C)(C)N=C1Nc2ccccc2N[C@]12C[C@H]1CCCC(=O)N3CC[C@@H](C2)[C@@H]13	x	x	x	u	x	i
CN(Cc1ccccc1)c1ncnc2sccc12	-124*	-7	u	u	u	i
Cc1cccc(-c2ccc3c(c2)C2CC3CCN2Cc2ccc3c(c2)OCO3)c1 (stereo not drawn)	-13	-76*	u	i	28%	u
CCN(CC)C(=O)CSc1nnc(-c2cc(-c3ccc(Cl)cc3)nc3ccccc23)o1	-4	7	1%	i	9%	i
CC1=Nc2ccccc2N=C(NC(=O)c2ccccc2)C1c1ccccc1 (stereo not drawn)	2	9	1%	u	1%	i
O=C(CCl)Nc1cc2[nH]c(=O)[nH]c2cc1Br	7	12	u	15µM*	21µM*	u
Cc1ccc(Cl)c(OCCN2CCCC(C)C2)c1 (stereo not drawn)	7	-20	-4%	u	6%	i
Cc1ccc(C)c(OCc2cc(C(=O)N(C)Cc3nccn3C)no2)c1	7	-6	0%	13µM*	16%	i
CN(C)C(=O)c1ccc(NC(=O)c2ccc(-c3ccc(Cl)cc3)o2)cc1	-2	3	24%	21µM*	28%	i
CCOc1ccc(S(=O)(=O)N2CCN(c3ccccc3F)CC2)c2cccnc12	-2	15	16µM*	u	16%	i
CN1CCN(S(=O)(=O)c2ccc(-c3ccc(Cl)cc3)cc2)CC1	-16	-13	-6%	13µM*	u	i
Cc1ccc(C(=O)OC(C)C(=O)Nc2ccc3c(c2)OCO3)c(O)c1 (stereo not drawn)	-18	13	-2%	i	0%	i
C/C(=N\Nc1ccc([N+](=O)[O-])cc1)c1cccc(N)c1	-1	4	6%	u	u	i
COc1ccc(N2CCN(C(=O)CCNS(=O)(=O)c3ccc(C)cc3)CC2)cc1	-5	-5	-13%	i	0%	i
FC(F)(F)c1nc2ccccc2n2c(-c3ccc(Cl)cc3Cl)nnc12	-6	1	u	u	26%	18µM*
CCC(C)Nc1c2c(nc3c(-c4ccccc4)c(C)nn13)CCC2 (stereo not drawn)	1	2	2%	9.2µM*	u	i
Cc1ccc(N=C2CCCCCN2C)c(C#N)c1	2	-16	-9%	i	1%	i
O=C(CSc1ncnc2c1oc1ccccc12)Nc1cccc(F)c1	-1	-7	-3%	i	u	i
Cc1ccc(N(CC(=O)NC2CCCCCC2)S(=O)(=O)c2c(C)nn(C)c2C)cc1	2	-8	-2%	9.2µM*	25%	i
COc1ccc(OC)c(CCNC(=O)CS(=O)(=O)Cc2nc(-c3ccccc3Cl)oc2C)c1	-13	13	-7%	i	12%	i
SMILES	KCNH2 WT inh	KCNH2 3.1 inh	SW480 rerep	KB-V1 MDR tox	MCF10A rerep	KB-3-1 tox
CCOC(=O)c1ccc(N2CCCCC2)c(NS(=O)(=O)c2ccc(C)cc2)c1	1	3	u	u	21µM*	u
C(=N\Nc1nc(-c2ccccc2)cs1)/c1cccnc1	-5	4	9%	i	4%	u
Cc1ccc(NC(=O)CSc2ccccc2NC(=O)c2ccccc2)cc1Cl	-7	-10	5%	u	21µM*	i
N=C1/C(=C/c2ccc(-c3cccc(C(=O)O)c3)o2)C(=O)N=C2SC=C(c3ccccc3)N12	-7	5	-3%	i	5.8µM*	i
O=C(CCCn1nnnc1CN1CCOCC1)N1CCC(c2ccc(F)cc2)C1 (stereo not drawn)	-2	3	5%	x	4%	x
Cc1[nH]c2ccccc2c1C(c1ccccn1)N1CCC(C(N)=O)CC1 (stereo not drawn)	-5	1	2%[9.22 µM]	i	u	u
O=C(NCc1ccccc1)c1ccc2c(=O)[nH]c3c(C(=O)NCC4CCCO4)sc(=S)n3c2c1 (stereo not drawn)	11	-8	-14%	i	-10%	u
CC(C)c1nc(SCC(=O)Nc2nc3c(s2)CCCC3)c2ccccc2n1	-8	-13	u	15µM*	u	i
O=C(CN1CCSC1=NCc1ccccc1)c1ccc(Cl)cc1	4	-2	-75%	16µM*	-3%	i
CC(=O)N1c2ccc(S(=O)(=O)N3CCC(C(=O)Nc4cccc(F)c4)CC3)cc2CC1C (stereo not drawn)	-24	0	4%	i	-1%	i
CCOc1ccc(/C=C/c2ccc3ccccc3[n+]2C)cc1OCC	x	x	x	i	x	u
CCCNS(=O)(=O)c1ccc(CCC(=O)N2CCOCC2)cc1	-5	-8	1%	i	0%	i
O=C(O)c1ccc2c(c1)C(=O)N(c1cccc(C(=O)/C=C/c3ccccc3)c1)C2=O	0	-7	2%	i	18µM*	i
CCN(CC(=O)Nc1ccc(NC(C)=O)cc1)C(=O)/C=C/c1cn(-c2ccccc2)nc1-c1cccs1	-6	3	5%	i	u	i
Cc1ccc(Sc2c(CO)c(-c3ccccc3)nn2C)cc1	0	8	0.82µM*	u	1µM*	u
CCOC(=O)c1ccc(Nc2nc(N)c3cc(OC)c(OC)cc3n2)cc1	0	23	u	i	21µM*	i
COc1cc(OC)cc(C(=O)N2CCN(C(=O)c3ccc(OC)c(OC)c3)CC2)c1	-8	9	-4%	i	2%	i
O=C(NCc1ccco1)c1sc(=S)n2c1[nH]c(=O)c1ccccc12	5	14	2%	21µM*	u	u
O=C(CSc1nnc(Cc2ccc3c(c2)OCO3)n1C1CCCCC1)NC1CCCC1	2	-4	8%	i	0%	i
Cc1cc([N+](=O)[O-])c2[nH]c(C(=O)N/N=C/c3ccccc3C(=O)O)c(-c3ccccc3)c2c1	-8	15	u	4.1µM*	u	i
CC(=O)Nc1nc2ccccc2n1CCOc1ccccc1	-36	7	14%	i	u	u

Compound activity deposited in PubChem by National Center for Advancing Translational Sciences (NCATS).
